Article PMC7862700, “An all-to-all approach to the identification of sequence-specific readers for epigenetic DNA modifications on cytosine”

How the values were obtained:
Assay in all cases: DAPPL (digital affinity profiling via proximity ligation, sequencing); 10 mM Tris-HCl pH 7.5, 50 mM NaCl, 1 mM DTT, 4% glycerol, room temperature, 30 min; GST-TFs on glutathione beads, 16-mer random dsDNA library, 0.1% formaldehyde crosslink after washing; high values mean tight binding
Settings in all cases: protein: recombinant; tags: N-terminal GST; dsDNA, one strand shown
FLI1 = biological target: T1, FLI1 (Homo sapiens, UniProt Q01543 1-452)
T1 sequence: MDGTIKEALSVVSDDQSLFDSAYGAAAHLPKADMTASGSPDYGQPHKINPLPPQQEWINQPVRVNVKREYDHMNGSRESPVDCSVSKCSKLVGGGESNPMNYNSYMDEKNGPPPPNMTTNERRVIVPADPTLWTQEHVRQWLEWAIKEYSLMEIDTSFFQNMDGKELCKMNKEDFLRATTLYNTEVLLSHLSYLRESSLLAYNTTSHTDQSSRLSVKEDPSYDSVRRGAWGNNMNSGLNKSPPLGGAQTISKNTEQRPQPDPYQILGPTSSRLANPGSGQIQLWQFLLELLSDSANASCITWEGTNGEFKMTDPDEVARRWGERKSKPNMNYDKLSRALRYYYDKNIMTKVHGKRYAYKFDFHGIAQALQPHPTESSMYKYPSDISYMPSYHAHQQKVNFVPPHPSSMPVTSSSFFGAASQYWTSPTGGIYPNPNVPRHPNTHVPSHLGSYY
In short: (§1)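 Human transcription factors fused to GST were expressed in yeast, captured on glutathione beads, given DNA barcodes and pooled with a GST-only negative control. Pools were incubated with 200 nmole of a 16-mer random double-stranded DNA library in Tris/NaCl/DTT/glycerol buffer at room temperature for 30 min. They were then washed, crosslinked with 0.1% formaldehyde, proximity-ligated (BsaI/T4 ligase, 1 h, 37 °C), PCR-amplified and sequenced on an Illumina NextSeq500. Binding signal is each 6-mer's read frequency for a factor divided by its frequency for the GST control.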

ELK1 = biological target: T2, ELK1 (Homo sapiens, UniProt P19419 1-428)
T2 sequence: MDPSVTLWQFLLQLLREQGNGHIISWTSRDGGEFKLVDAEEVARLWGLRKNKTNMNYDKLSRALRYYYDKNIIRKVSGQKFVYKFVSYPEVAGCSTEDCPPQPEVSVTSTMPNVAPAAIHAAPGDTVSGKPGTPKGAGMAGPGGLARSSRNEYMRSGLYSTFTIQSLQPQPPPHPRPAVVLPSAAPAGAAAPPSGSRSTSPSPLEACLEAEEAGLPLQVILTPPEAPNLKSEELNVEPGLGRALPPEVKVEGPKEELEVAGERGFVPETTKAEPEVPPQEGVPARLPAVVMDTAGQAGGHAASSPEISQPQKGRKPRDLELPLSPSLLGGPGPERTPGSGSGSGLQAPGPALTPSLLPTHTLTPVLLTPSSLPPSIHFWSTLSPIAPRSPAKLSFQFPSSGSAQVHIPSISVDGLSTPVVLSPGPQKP
In short: as §1

GABPA = biological target: T3, GABPA (Homo sapiens, UniProt Q06546 1-454)
T3 sequence: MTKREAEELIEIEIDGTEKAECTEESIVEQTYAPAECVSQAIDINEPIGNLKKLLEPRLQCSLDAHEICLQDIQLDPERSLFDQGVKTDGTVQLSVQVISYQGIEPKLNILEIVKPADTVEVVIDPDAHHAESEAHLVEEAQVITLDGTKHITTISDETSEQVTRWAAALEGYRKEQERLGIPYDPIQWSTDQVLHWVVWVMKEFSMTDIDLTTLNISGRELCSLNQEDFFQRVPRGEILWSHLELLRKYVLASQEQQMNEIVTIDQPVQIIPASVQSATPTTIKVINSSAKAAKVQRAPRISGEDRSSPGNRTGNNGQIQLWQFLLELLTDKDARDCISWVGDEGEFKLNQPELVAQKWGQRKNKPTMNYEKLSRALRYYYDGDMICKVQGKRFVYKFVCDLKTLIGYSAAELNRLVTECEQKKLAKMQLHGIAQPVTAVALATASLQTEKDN
In short: as §1

ERG = biological target: T4, ERG (Homo sapiens, UniProt P11308 1-479)
T4 sequence: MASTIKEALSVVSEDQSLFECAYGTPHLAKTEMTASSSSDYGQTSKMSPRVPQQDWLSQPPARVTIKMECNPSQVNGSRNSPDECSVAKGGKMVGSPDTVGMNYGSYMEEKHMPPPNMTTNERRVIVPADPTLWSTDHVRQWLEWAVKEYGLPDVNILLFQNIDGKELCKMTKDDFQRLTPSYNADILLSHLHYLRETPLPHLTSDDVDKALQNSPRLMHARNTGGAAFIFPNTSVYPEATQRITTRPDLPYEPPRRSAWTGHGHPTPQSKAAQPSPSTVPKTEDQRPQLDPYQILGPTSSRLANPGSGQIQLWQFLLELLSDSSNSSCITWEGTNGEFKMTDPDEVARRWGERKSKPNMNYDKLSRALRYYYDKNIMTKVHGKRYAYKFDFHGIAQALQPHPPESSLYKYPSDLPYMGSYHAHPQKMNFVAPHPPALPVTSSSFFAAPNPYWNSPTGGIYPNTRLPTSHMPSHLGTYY
In short: as §1

ELF1 = ELF1 (Homo sapiens, UniProt P32519 1-619)
ELF1, sequence (P32519 whole entry): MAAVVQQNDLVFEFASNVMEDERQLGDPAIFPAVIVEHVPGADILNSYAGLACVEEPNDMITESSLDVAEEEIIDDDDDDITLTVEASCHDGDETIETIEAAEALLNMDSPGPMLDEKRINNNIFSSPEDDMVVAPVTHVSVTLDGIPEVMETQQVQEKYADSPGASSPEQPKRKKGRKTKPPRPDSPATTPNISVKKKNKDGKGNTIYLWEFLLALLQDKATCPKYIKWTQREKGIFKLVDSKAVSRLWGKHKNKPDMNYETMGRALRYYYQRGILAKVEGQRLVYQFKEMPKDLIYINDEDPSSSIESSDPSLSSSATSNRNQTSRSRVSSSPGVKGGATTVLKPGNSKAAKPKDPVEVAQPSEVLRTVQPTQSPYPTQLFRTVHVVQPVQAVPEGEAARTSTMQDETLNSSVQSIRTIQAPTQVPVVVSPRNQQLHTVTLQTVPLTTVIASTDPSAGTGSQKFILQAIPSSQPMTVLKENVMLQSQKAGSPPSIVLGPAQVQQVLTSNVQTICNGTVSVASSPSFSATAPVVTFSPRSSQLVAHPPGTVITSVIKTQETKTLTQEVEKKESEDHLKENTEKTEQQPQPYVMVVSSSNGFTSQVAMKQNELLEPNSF
In short: as §1

EHF = biological target: T5, EHF (Homo sapiens, UniProt Q9NZC4 1-300)
T5 sequence: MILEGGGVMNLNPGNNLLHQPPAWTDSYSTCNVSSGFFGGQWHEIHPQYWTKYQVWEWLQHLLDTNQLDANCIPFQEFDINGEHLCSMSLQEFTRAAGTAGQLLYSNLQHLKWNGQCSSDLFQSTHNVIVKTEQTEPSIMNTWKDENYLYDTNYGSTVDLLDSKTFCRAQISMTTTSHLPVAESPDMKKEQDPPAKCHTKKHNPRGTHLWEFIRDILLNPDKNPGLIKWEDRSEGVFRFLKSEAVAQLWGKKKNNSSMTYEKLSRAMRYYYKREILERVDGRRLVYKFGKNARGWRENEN
In short: as §1

SPI1 = SPI1 (Homo sapiens, UniProt P17947 1-270)
In short: as §1

SPIB = SPIB (Homo sapiens, UniProt Q01892 1-262)
SPIB, sequence (Q01892 whole entry): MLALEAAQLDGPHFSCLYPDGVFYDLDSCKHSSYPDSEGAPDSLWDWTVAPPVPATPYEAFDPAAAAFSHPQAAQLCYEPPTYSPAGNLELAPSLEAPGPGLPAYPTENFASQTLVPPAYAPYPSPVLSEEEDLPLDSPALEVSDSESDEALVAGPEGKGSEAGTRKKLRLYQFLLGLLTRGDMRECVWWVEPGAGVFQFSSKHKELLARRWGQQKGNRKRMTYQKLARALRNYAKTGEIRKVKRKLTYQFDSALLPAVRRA
In short: as §1

ELK3 = biological target: T6, ELK3 (Homo sapiens, UniProt P41970 1-407)
T6 sequence: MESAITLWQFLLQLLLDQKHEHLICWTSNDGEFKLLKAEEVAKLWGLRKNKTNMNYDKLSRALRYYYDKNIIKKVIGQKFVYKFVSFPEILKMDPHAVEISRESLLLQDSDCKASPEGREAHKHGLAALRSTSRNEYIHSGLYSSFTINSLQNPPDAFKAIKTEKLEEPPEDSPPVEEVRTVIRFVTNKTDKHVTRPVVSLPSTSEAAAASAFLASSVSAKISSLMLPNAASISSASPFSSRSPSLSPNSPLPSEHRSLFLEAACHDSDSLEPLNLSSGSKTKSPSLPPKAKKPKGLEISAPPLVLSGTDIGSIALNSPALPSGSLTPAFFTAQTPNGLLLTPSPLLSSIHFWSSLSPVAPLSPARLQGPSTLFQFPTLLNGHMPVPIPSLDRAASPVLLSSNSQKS
In short: as §1

| Sequence | binding signal (FLI1) | binding signal (ELK1) | binding signal (GABPA) | binding signal (ERG) | binding signal (ELF1) | binding signal (EHF) | binding signal (SPI1) | binding signal (SPIB) | binding signal (ELK3) |
| --- | --- | --- | --- | --- | --- | --- | --- | --- | --- |
| TACCCA | 1.01 fold enrichment (6-mer frequency, TF over GST control) | 1.09 fold enrichment (6-mer frequency, TF over GST control) | 1.12 fold enrichment (6-mer frequency, TF over GST control) | 1.03 fold enrichment (6-mer frequency, TF over GST control) | 1.07 fold enrichment (6-mer frequency, TF over GST control) | 1.05 fold enrichment (6-mer frequency, TF over GST control) | 1.09 fold enrichment (6-mer frequency, TF over GST control) | 1.1 fold enrichment (6-mer frequency, TF over GST control) | 1.09 fold enrichment (6-mer frequency, TF over GST control) |
| ATCCAC | 1.23 fold enrichment (6-mer frequency, TF over GST control) | 1.28 fold enrichment (6-mer frequency, TF over GST control) | 1.32 fold enrichment (6-mer frequency, TF over GST control) | 1.22 fold enrichment (6-mer frequency, TF over GST control) | 1.22 fold enrichment (6-mer frequency, TF over GST control) | 1.25 fold enrichment (6-mer frequency, TF over GST control) | 1.15 fold enrichment (6-mer frequency, TF over GST control) | 1.19 fold enrichment (6-mer frequency, TF over GST control) | 1.27 fold enrichment (6-mer frequency, TF over GST control) |
| CACATT | 1.3 fold enrichment (6-mer frequency, TF over GST control) | 1.16 fold enrichment (6-mer frequency, TF over GST control) | 1.2 fold enrichment (6-mer frequency, TF over GST control) | 1.15 fold enrichment (6-mer frequency, TF over GST control) | 1.21 fold enrichment (6-mer frequency, TF over GST control) | 1.23 fold enrichment (6-mer frequency, TF over GST control) | 1.14 fold enrichment (6-mer frequency, TF over GST control) | 1.12 fold enrichment (6-mer frequency, TF over GST control) | 1.13 fold enrichment (6-mer frequency, TF over GST control) |
| CCCCTT | 1.48 fold enrichment (6-mer frequency, TF over GST control) | 1.55 fold enrichment (6-mer frequency, TF over GST control) | 1.44 fold enrichment (6-mer frequency, TF over GST control) | 1.54 fold enrichment (6-mer frequency, TF over GST control) | 1.53 fold enrichment (6-mer frequency, TF over GST control) | 1.62 fold enrichment (6-mer frequency, TF over GST control) | 2.01 fold enrichment (6-mer frequency, TF over GST control) | 1.53 fold enrichment (6-mer frequency, TF over GST control) | 1.51 fold enrichment (6-mer frequency, TF over GST control) |
| CCTACC | 1.21 fold enrichment (6-mer frequency, TF over GST control) | 1.37 fold enrichment (6-mer frequency, TF over GST control) | 1.39 fold enrichment (6-mer frequency, TF over GST control) | 1.29 fold enrichment (6-mer frequency, TF over GST control) | 1.28 fold enrichment (6-mer frequency, TF over GST control) | 1.33 fold enrichment (6-mer frequency, TF over GST control) | 1.31 fold enrichment (6-mer frequency, TF over GST control) | 1.38 fold enrichment (6-mer frequency, TF over GST control) | 1.27 fold enrichment (6-mer frequency, TF over GST control) |
| ATTGAA | 1.07 fold enrichment (6-mer frequency, TF over GST control) | 1.16 fold enrichment (6-mer frequency, TF over GST control) | 1.07 fold enrichment (6-mer frequency, TF over GST control) | 1.05 fold enrichment (6-mer frequency, TF over GST control) | 1.06 fold enrichment (6-mer frequency, TF over GST control) | 1.03 fold enrichment (6-mer frequency, TF over GST control) | 1.04 fold enrichment (6-mer frequency, TF over GST control) | 1.09 fold enrichment (6-mer frequency, TF over GST control) | 1.11 fold enrichment (6-mer frequency, TF over GST control) |
| TGTCAT | 1.24 fold enrichment (6-mer frequency, TF over GST control) | 1.08 fold enrichment (6-mer frequency, TF over GST control) | 1.18 fold enrichment (6-mer frequency, TF over GST control) | 1.11 fold enrichment (6-mer frequency, TF over GST control) | 1.15 fold enrichment (6-mer frequency, TF over GST control) | 1.17 fold enrichment (6-mer frequency, TF over GST control) | 1.09 fold enrichment (6-mer frequency, TF over GST control) | 1.2 fold enrichment (6-mer frequency, TF over GST control) | 1.04 fold enrichment (6-mer frequency, TF over GST control) |
